Source: ChEMBL document CHEMBL4513216, “Probing the Open Global Health Chemical Diversity Library for Multistage-Active Starting Points for Next-Generation Antimalarials” (ACS Infect Dis, 2020)
The whole screen tested about 68,000 compounds, of which about 2,700 (4%) showed an effect of 50% or more. Only a selection was taken, and strong results are over-represented in it overall.

System: Plasmodium berghei
Assay: Screen against P. berghei liver stage (PbLuc), transformed with Luciferase, at 2uM
Type: functional, HepG2
Conditions: tested at 2 uM

Row | SMILES | INHIBITION [%]
1 | Cc1cc(C)c2c(c1)NC(=O)C2CC(=O)O (centres undefined) | 33.22
2 | CCOCC1CN(c2ccncn2)Cc2cnn(CC)c21 (centres undefined) | 32.69
3 | N#CC1(C(=O)N2CCN(Cc3cscn3)CC2)CCCCC1 | 52.17
4 | Cc1nnc2n1CCN(CCOc1ccccc1)C2 | -55.52
5 | CN(C)C(=O)C1CN(Cc2ccccn2)CCN(S(C)(=O)=O)C1 (centres undefined) | 25.72
6 | Cc1nc(-c2ccccc2)n(CC(=O)NC(C)C2CC2)n1 (centres undefined) | 32.56
7 | CC(C)OCCn1nnnc1Cc1ccc(Br)cc1 | -21.99
8 | CCCNC(c1ccc(F)cc1)c1cccnc1 (centres undefined) | 26.18
9 | COCc1noc(CCNC(=O)c2ccc(C3CCCO3)s2)n1 (centres undefined) | -31.23
10 | NCC1CCC2(CCN(C(=O)c3ccccn3)CC2)CO1 (centres undefined) | -5.44
11 | Cc1ccc(CC(=O)N2CCCC(c3ccn[nH]3)C2)cn1 (centres undefined) | -5.3
12 | COc1cccn(Cc2nnc(-c3cccc(F)c3)o2)c1=O | 25.02
13 | COc1ccc(CN2C[C@H]3CCC[C@@H](CN(C)C4CC4)[C@H]3C2)cn1 | 0.42
14 | Cc1nc(N2C[C@H]3CC[C@@H](C2)N3)nc2cc(S(C)(=O)=O)ccc12 | 77.42
15 | CC(Cn1cccn1)NCC(=O)NC1(C#N)CCCCC1 (centres undefined) | 51.14
16 | Cc1cccc(CN2CCC3(CC2)CN(c2cnn(C)c2)C(=O)CO3)n1 | -29.81
17 | Cc1cc(C)c2nc(CN3CCC(C#N)CC3)cc(O)c2c1 | 3.91
18 | Cc1ccc(Sc2nccn(C)c2=O)cc1 | -2.44
19 | Cc1nc(C(=O)N2CCN(c3ccc(Cl)c(Cl)c3)CC2)cs1 | 23.19
20 | Cc1noc(C(C)N2CCN(c3ncnc4sccc34)CC2)n1 (centres undefined) | 52.89
21 | CN(Cc1cccnc1)C[C@@H]1OC[C@H]2CN(Cc3ccoc3)CC[C@H]21 | 55.7
22 | O=C(NC1CCN(c2ncccc2F)C1)c1cccc(-n2ccnn2)c1 (centres undefined) | 25.78
23 | Cn1cc(-c2nnn3c2COC(CNCc2ccncc2)C3)cn1 (centres undefined) | -42.69
24 | CC(C)n1cnnc1CNC(=O)CCCOc1ccccc1F | 18.74
25 | Cn1cc(CN2CCCCC2c2ccc(-c3cccc(Cl)c3)nc2)cn1 (centres undefined) | 15.59
26 | CC(O)CN1CCC(CNCc2cccc(C(F)(F)F)c2)CC1 (centres undefined) | -32.84

Row | SMILES | INHIBITION [%]
27 | Cc1nn(C)cc1C1=NS(=O)(=O)N(C)C(C(=O)Nc2ccc(Cl)cc2)=C1 | -13.02
28 | O=C(COc1coc(CN2CCCCC2)cc1=O)Nc1ccccc1Cl | -46.67
29 | Cc1nn(C)cc1Cn1c(=O)ccc2ccccc21 | 51.36
30 | O=C(c1ccn(-c2cccc(F)c2)n1)N1CCN(CC2CC2)CC1 | -40.27
31 | CCCS(=O)(=O)N1CCC2(CCN(Cc3cccc(F)c3)C2=O)C1 (centres undefined) | -25.61
32 | C=C(C)C(=O)N1CCC(C(=O)c2cc(C)cnc2N)CC1 | 6.57
33 | O=C(c1ccco1)N1CCC2(CCC(=O)N2Cc2ccccc2)CC1 | 21.06
34 | Cc1cc(C2CCC2)nc(NCC(C)(C)N2CCCC2)n1 | 7.85
35 | CC(C)N(CC(N)=O)C(=O)c1cnc(-c2ccc3c(c2)OCO3)s1 | 75.8
36 | O=C(NC(c1ccc(Cl)cc1)c1cccnc1)C1CC1 (centres undefined) | -58.01
37 | Nc1nc2nc(C3CCCN(C(=O)c4cncs4)C3)ccc2s1 (centres undefined) | 52.82
38 | COCCO[C@H]1CCN(C(=O)c2cc(C)on2)[C@H]1Cc1ccccc1 | 62.46
39 | NCc1cn(CC2CCCN(C(=O)CC3=CCCCC3)C2)nn1 (centres undefined) | 16.72
40 | COCCN1CCCC2(CCN(c3ncnc(C)c3C)C2)C1=O (centres undefined) | 24.05
41 | Cc1cncc(NC(=O)c2ccc(CN3CC[C@H](O)C3)cc2)c1 | 42.48
42 | CC(C)N1[C@H](CN2CCCC2)C[C@@H]2CN(Cc3ccoc3)CC[C@@H]21 | 1.92
43 | CC(COCC(F)(F)F)NC(=O)c1ccc(-c2ccco2)[nH]c1=O (centres undefined) | 69.67
44 | CCCS(=O)(=O)NCc1nc(C)cc(N2CCCC2)n1 | 15.84
45 | CN(C)C(=O)N1CCN(C(=O)CCc2ccccc2)[C@H]2CS(=O)(=O)C[C@H]21 | -93.14
46 | CC(C)c1nc(C2CCCN2Cc2nnc(C3CCC3)o2)no1 (centres undefined) | 53.33
47 | CCN1CC2(CCN(CC3CCCO3)CC2)OC1=O (centres undefined) | 6.85
48 | O=C(NCC1CC1)C1CN(C(=O)c2cccnc2)CC12CCOCC2 (centres undefined) | -1.37
49 | c1ccc(C(c2ccccc2)N2CCN(CCn3cncn3)CC2)cc1 | 35.54
50 | Cc1nccn1C1CCCN(C(=O)c2ccc3c(c2)COC3)C1 (centres undefined) | 23.92
51 | CCc1csc(C2CCCN(C(=O)c3c[nH]c(C)n3)C2)n1 (centres undefined) | 33.91
52 | Cc1cn2c(=O)c(-c3ccnc(N(C)C4CCCCC4)n3)cnc2s1 | -35.83

Row | SMILES | INHIBITION [%]
53 | c1cncc(COCc2nnc3n2CCN(Cc2cccs2)C3)c1 | 29.95
54 | c1coc(-c2nc(CN3CCn4c(nnc4C4CC4)C3)cs2)c1 | 39.65
55 | Cc1ccc2c(c1)C1(CCNCC1)CC2NC1CC1 (centres undefined) | 13.67
56 | O=C(COc1cccc(Cl)c1)N1CCOCC1c1ncon1 (centres undefined) | -6.71
57 | Cc1cc(=O)[nH]c(NCCNC(=O)c2ccccc2N2CCCC2)n1 | 41.14
58 | CC(C)NC(=O)CNC(C)c1c(F)cccc1Cl (centres undefined) | 5.34
59 | O=C1[C@@H]2CCN(Cc3ccoc3)C[C@@H]2OCCN1Cc1cccc(F)c1 | 20.41
60 | Cc1cnc2n(c1=O)CC(C(=O)Nc1ccccc1Cl)CS2 (centres undefined) | -51.94
61 | CN(C)C(=O)CN1C[C@H]2CN(Cc3cccc(F)c3)C(=O)[C@H]2C1 | 53.98
62 | COCCN1C(=O)CC(N2CCN(c3ccc(F)cc3)CC2)C1=O (centres undefined) | 39.9
63 | COCC(=O)N1CCCCC1c1nccc(C)n1 (centres undefined) | 18.22
64 | COC(=O)[C@@H]1Cc2ncn(C)c2CN1S(=O)(=O)c1ccc(OC)cc1 | 47.42
65 | O=S(=O)(Cc1ccccc1)NCC1CCCN(Cc2cccs2)C1 (centres undefined) | 64.35
66 | Fc1cccnc1O[C@H]1CN(Cc2ccoc2)[C@@H]2CCCO[C@H]12 | -0.18
67 | Cc1n[nH]c(C2CN(CC(=O)NCCc3ccccc3)CCO2)n1 (centres undefined) | 19.43
68 | Cc1cc(CC(=O)N2CCN(CC3CC3)[C@@H]3CS(=O)(=O)C[C@@H]32)ccc1F | -10.66
69 | CCOC(=O)c1coc(N2CCN(Cc3ccc(C)cc3)C(=O)C2)n1 | 33.9
70 | CCN(CCCN1CCOCC1)C(=O)c1cnn(CC)c1 | 35.54
71 | Cc1ccccc1N1CC(C)N(C(=O)CCn2cccn2)CC1=O (centres undefined) | 51.08
72 | Cn1ccnc1CN1CCCN(C(=O)COC2CCCC2)CC1 | 28.18
73 | CCc1cc(NCCNC(C)=O)nc(N2CCCC2)n1 | -36.65
74 | Cc1cnn(CCNCC(=O)Nc2ccc(Cl)cn2)c1 | -1.56
75 | CCNC(=O)CNS(=O)(=O)c1cc(Br)ccc1F | 42.32
76 | O=C(Nc1ccc2c(c1)OCO2)Nc1cnn(C2CCOCC2)c1 | -59
77 | O=C(NCCCO)c1nnsc1-c1ccc(Cl)cc1 | 34.52
78 | CCn1cc(C(=O)NCC(OC)c2cccc(Cl)c2)cn1 (centres undefined) | 55.73

Row | SMILES | INHIBITION [%]
79 | COc1ccc(S(=O)(=O)NC(=O)COC2CCCC2)cc1 | -43.47
80 | COc1cc(NCc2ncc[nH]2)ccc1Br | 44.23
81 | Cc1nc(C2CCCN(C(=O)c3cc(Cl)c4c(c3)OCO4)C2)no1 (centres undefined) | 50.05
82 | CCS(=O)(=O)c1ncc(CN(C)Cc2ccccc2Cl)n1CCOC | -5.13
83 | COc1ccc(C(C(=O)O)N2CCC(Cn3cccn3)CC2)cc1F (centres undefined) | 15.46
84 | NC(=O)CN1CC2(CCC1=O)CCN(Cc1cc(F)ccc1Cl)CC2 | 23.7
85 | COc1ccc(NC(C)c2ccc(C#N)cc2)cc1N1CCCC1=O (centres undefined) | -50.8
86 | CCOc1cccc(NS(=O)(=O)c2cc(C)c(C(=O)O)s2)c1 | 40.85
87 | N#Cc1ccsc1N1CCC(Sc2ccncc2)C1=O (centres undefined) | 35.61
88 | CN(CC(=O)Nc1ccc(Br)cn1)C(=O)C(C)(C)C | 8.42
89 | Cc1ccc(Cn2cc(C)c(N)n2)cc1 | -20.05
90 | CC(Cn1cc(Br)cn1)C(=O)Nc1ccc(Br)cn1 (centres undefined) | -84.37
91 | COc1ccc(OC)c(-c2nc(CN(C)Cc3nncn3C)c(C)o2)c1 | -5.6
92 | CN(Cc1cn2c(n1)CN(CC1CCOC1)CC2)Cc1ccco1 (centres undefined) | -0.38
93 | Cc1ncc(C(=O)NC2CCN(CCOc3ccc(Br)cc3)CC2)s1 | 60.13
94 | Cc1nccn1CCC1CCN(C(C)C)CC1 | 4.53
95 | CC(C)c1nccn1C1CCCN(C(=O)c2ccc3c(c2)COC3)C1 (centres undefined) | 54.28
96 | CC(=O)N1CCC2(C1)CN(S(=O)(=O)c1ccccc1)C2 | 56.76
97 | COc1cc(C2(C(=O)NCCn3ccnc3)CCCC2)ccc1C | -64.32
98 | O=C1CC2(CCN(Cc3cccnc3)C2)CN1c1cccc(F)c1 (centres undefined) | 38.49
99 | Cc1ccc(CN2C[C@H](OCC3CCOCC3)[C@H]3COC[C@H]32)o1 | 18.32
100 | COCc1nn(CC2CC2)c2c1CN(Cc1ccco1)CC2 | 38.09
101 | COCCN(Cc1cccc(O)c1)Cc1ccccc1F | 35.48
102 | N#Cc1cccc(N2CCC3(CCC(=O)N(CCCO)C3)CC2)n1 | 58.18
103 | CN(C)CC(=O)N1CCC2(CC1)CN(c1ncccn1)CCO2 | 25.4
104 | Clc1cnccc1N1CCC(OC2CCOCC2)CC1 | -76.37
